From PubChem BioAssay (NCI)
Compounds without any hit were thinned out: in the full panel of roughly 83,000, 20% have a hit.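 The endpoint reported here, percent growth, reads 100 for growth as untreated, 0 for no net growth and -100 for all cells dead.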 A number with no mark means an inactive call. Activity calls are given as the source filed them. How the source made its calls: active means growth percent below 10; inactive means the rest.

test system: MALME-3M melanoma; assay: NCI-60 one-dose screen, 48 h (100 = growth as untreated, 0 = no growth, -100 = all killed); conditions: 10 µM unless noted

| SMILES | growth |
| --- | --- |
| CC1(C)C(N(O)C(=O)Nc2ccc(Cl)cc2)N(c2ccc(Cl)cc2)C(=O)N1CC(=O)N/N=C/C=C/c1ccc([N+](=O)[O-])o1 (stereo not drawn) | -42.6% (active) |
| Oc1ccc(-c2cnc(-c3ccccc3)[nH]2)c(O)c1 | 76.5% |
| NC(N)=N/N=C\c1cccc(OCc2ccccc2)c1 | 85.8% |
| CCCCn1c(-c2ccc(F)cc2)nc2cc(OC)c(OC)cc2c1=O | 71.8% |
| Cc1[nH]n(C(=O)c2ccncc2)c(=O)c1N=Nc1ccc(O)c(C(=O)O)c1 | 94.2% |
| COc1cc2c(cc1OC)C(=O)OC2 | 124% |
| Cc1cc2nc3c(=O)[nH]c(=O)nc-3n(CC=O)c2cc1C | 112% |
| Cc1nc([C@H]2CC[C@H]3[C@@H]4CCC5=CC(=O)CC[C@]5(C)[C@H]4CC[C@]23C)cs1 | 99.5% |
| C=CCn1c(SCC(=O)Nc2ccc(C(=O)/C=C/c3ccc(Cl)cc3)cc2)nnc1-c1ccc(Cl)cc1 | 93.2% |
| COC(=O)c1cc2oc(/C=N/NC(=O)c3cc4oc(-c5cccc(C(F)(F)F)c5)cc4[nH]3)cc2n1Cc1ccccc1 | 6.57% (active) |
| CC(=O)[C@@]1(O)[C@H](C)C[C@H]2[C@@H]3C=C(C)C4=Cc5c(cnn5-c5ccccc5)C[C@]4(C)[C@H]3[C@@H](O)C[C@@]21C | 41.8% |
| CCOc1c(C#N)c2c(N)ncnc2n1C1OC(CO)C(O)C1O (stereo not drawn) | 59.2% |
| CCNS(=O)(=O)c1ccc(C)cc1 | 104% |
| CCCCN(CCCC)CCC(=O)c1ccc(OC)c2ccccc12 | 124% |
| Cc1ccccc1CNc1ncnc2[nH]ncc12 | 114% |
| O=C1OC(c2ccc(-c3ccccc3)cc2)=C/C1=C/c1c(Cl)cccc1Cl | 64% |
| NC(N)=N/N=C\c1ccc(OCc2ccccc2)cc1 | 91.5% |
| Fc1ccc(-c2nnc(N3CCOCC3)c3ccccc23)cc1 | 82.9% |
| CC1=NN(c2cccc(S(N)(=O)=O)c2)C(=O)C1 | 89.9% |
| Cc1cccc(C(=O)O)n1 | 111% |
| Cn1c(=O)c2[nH]c(Cc3ccc4c(c3)OCO4)nc2n(C)c1=O | 126% |
| Cc1cc(O)ccc1C1=NN(c2ccc(S(N)(=O)=O)cc2)C(=O)CC1 | 45.3% |
| CC(=O)Nc1ccc(Cl)cc1Cl | 112% |
